Common to all, as to type: functional
Assay [1] concerns Plasmodium falciparum. Kind of assay: GSK_TCMDC: Inhibition of Plasmodium falciparum 3D7 in whole red blood cells, using parasite LDH activity as an index of growth. Test compounds present at 2uM.
Assay [2] deals with Plasmodium falciparum. Kind of assay: GSK_TCMDC: Inhibition of Plasmodium falciparum Dd2 in whole red blood cells, using parasite LDH activity as an index of growth. Test compounds present at 2uM.
For the next assay, the system named is HepG2. Kind of assay: GSK_TCMDC: Percent inhibition of human HepG2 cell line. Test compounds present at 10uM.

Take `CC1(C)CCCC(=Cc2ccc(Br)cc2)C1(O)Cn1ccnc1` (configuration not stated): the values for the Inhibition with Plasmodium falciparum [1], with Plasmodium falciparum [2] and with HepG2 were 99%, 69% and 7%, respectively.

For `CCn1c(Sc2ccc(C#N)c([N+](=O)[O-])c2)nnc1-c1cccc(Cl)c1`, the results for the Inhibition in the assay on Plasmodium falciparum [1], with Plasmodium falciparum [2] and in the assay on HepG2 were 95%, 88% and 0%, respectively.

As for `COc1c(CN2CCOCC2)cccc1-c1cc2c(-c3ccc(C(=O)O)c(C(C)C)c3)ccnc2[nH]1.O=C(O)C(F)(F)F`, the results for the Inhibition in the assay with Plasmodium falciparum [1], with Plasmodium falciparum [2] and with HepG2 were 98%, 90% and 44%, respectively.

As to `CN(CCN)Cc1ccc(-c2ccc(-c3nc4cc(C(F)(F)F)ccc4[nH]3)s2)cc1.O=C(O)C(F)(F)F`, the Inhibition with Plasmodium falciparum [1] is 98%; in the assay with Plasmodium falciparum [2], 98%; in the assay with HepG2, 37%.

On to `Br.CCCN(CCCCCCNCCc1ccc(Cl)cc1)CCc1ccc(O)c(O)c1`, for which the Inhibition in the assay on Plasmodium falciparum [1] was determined as 91%; with Plasmodium falciparum [2] it was 11%; with HepG2 it was 26%.

As for `CC(CNC(=O)c1cc2c(Cl)cc(Cl)cc2[nH]1)CNc1cc(=O)c2ccccc2[nH]1.O=C(O)C(F)(F)F` (configuration not stated), the Inhibition in the assay with Plasmodium falciparum [1] came to 97%; in the assay on Plasmodium falciparum [2] it was 11%; in the assay with HepG2, 11%.

On to `COc1ccc2ncc(F)c([C@@H](O)CN3CCC(NCc4ccc5c(c4)NCCS5)CC3)c2n1.Cl`, for which the Inhibition in the assay on Plasmodium falciparum [1] came to 99%; in the assay with Plasmodium falciparum [2], 69%; in the assay on HepG2, 77%.

Regarding `CN1CCN(c2ccnc3ccc(NC(=O)Nc4ccc(-c5ccncc5)c(C#N)c4)cc23)CC1`, the results for the Inhibition in the assay on Plasmodium falciparum [1], with Plasmodium falciparum [2] and in the assay with HepG2 were 100%, 99% and 32%, respectively.

As to `CC(C)COc1ccc(Cl)cc1Cc1ccc(-c2nc3ccc(C(F)(F)F)cc3[nH]2)o1`, the values for the Inhibition with Plasmodium falciparum [1], with Plasmodium falciparum [2] and with HepG2 were 97%, 51% and 14%, respectively.

Regarding `Clc1cccc(CNC2CCN(CC3CCCCC3)CC2)c1.O=C(O)C(F)(F)F`, the Inhibition is listed as 97% with Plasmodium falciparum [1], 24% in the assay on Plasmodium falciparum [2] and 4% with HepG2.

For the molecule `CCC(CC)(CCC#N)CN(C[C@@H](O)[C@H](Cc1ccccc1)NC(=O)OC(C)(C)C)S(=O)(=O)c1ccc(OC)cc1`, the results for the Inhibition in the assay with Plasmodium falciparum [1], with Plasmodium falciparum [2] and with HepG2 were 82%, 66% and 0%, respectively.

As for `N=C(N)c1ccc(NC(=O)c2cc(Sc3ccc(O)c(C(=O)Nc4ccc(C(=N)N)cc4)c3)ccc2O)cc1`, the Inhibition with Plasmodium falciparum [1] is 93%; with Plasmodium falciparum [2], 87%; in the assay on HepG2, 11%.

As for `O=C(NCCCN1CCCCC1)c1ccc(Nc2nccc(Nc3ccc(Oc4ccccc4)cc3)n2)cc1`, the Inhibition was 100% with Plasmodium falciparum [1], 61% in the assay on Plasmodium falciparum [2] and 30% in the assay with HepG2.

Consider `Cc1cc(N(C)CCN(C)C)nc(Nc2ccc(Cl)cc2)n1`, for which the Inhibition with Plasmodium falciparum [1] stood at 92%; in the assay on Plasmodium falciparum [2], 14%; in the assay on HepG2, 0%.

On to `COc1cc(C=CC(=O)N2CCN(Cc3cccc(C)c3)CC2)ccc1OCc1c(C)noc1C`, for which the Inhibition in the assay on Plasmodium falciparum [1] is 86%; with Plasmodium falciparum [2] it was 95%; with HepG2 it was 8%.

Turning to `COc1ccc2nccc([C@@H](O)CN3CCC(NCCOc4cc(C(F)(F)F)ccc4F)CC3)c2c1.O=C(O)C(=O)O`, the Inhibition was 100% in the assay on Plasmodium falciparum [1], 83% with Plasmodium falciparum [2] and 13% with HepG2.

Take `C=CCn1c(Cc2ccccc2)nnc1Sc1ccc(C#N)c([N+](=O)[O-])c1`: the figures for the Inhibition in the assay with Plasmodium falciparum [1], with Plasmodium falciparum [2] and in the assay with HepG2 were 86%, 43% and 7%, respectively.

Regarding `Cc1cccc(C(=O)Nc2ccnc(N3CCCN(Cc4cccc(O)c4)CC3)c2)c1.O=C(O)C(F)(F)F`, the Inhibition in the assay with Plasmodium falciparum [1] is 84%; in the assay on Plasmodium falciparum [2], 13%; with HepG2, 0%.

Regarding `CCCCCCNC(=O)C1Cc2c([nH]c3ccc(F)cc23)C2(CCN(Cc3ccccc3)CC2)N1` (configuration not stated), the Inhibition worked out at 97% with Plasmodium falciparum [1], 39% in the assay with Plasmodium falciparum [2] and 11% with HepG2.

Take `Cc1nc(C)c(CC(=O)Nc2cccc(-c3cccc(-c4nc5cc(C(F)(F)F)ccc5[nH]4)c3)c2)s1`: the Inhibition in the assay with Plasmodium falciparum [1] is given as 95%; in the assay with Plasmodium falciparum [2], 30%; with HepG2, 49%.

As to `O=C(Nc1ccc2nc3n(c(=O)c2c1)CCCCC3)C(=O)N1CCN(c2ccc(F)cc2)CC1`, the Inhibition is on record as 93% with Plasmodium falciparum [1], 86% in the assay on Plasmodium falciparum [2] and 10% in the assay on HepG2.

With `CC(C)C1C(O)=C(c2ccc3ccccc3c2)C(=O)N1Cc1cccc(F)c1` (configuration not stated), the Inhibition in the assay on Plasmodium falciparum [1] came out at 97%; in the assay on Plasmodium falciparum [2], 82%; with HepG2, 3%.

On to `CCCN(CCCN(CCCN(CCC)C(C)C)c1cc(C)nc(Nc2ccc(Cl)cc2)n1)C(C)C.O=C(O)C(=O)O`, for which the Inhibition in the assay with Plasmodium falciparum [1] was 100%; in the assay on Plasmodium falciparum [2] it was 99%; in the assay on HepG2, 39%.

Turning to `CC(C)(C)c1cc([N+](=O)[O-])cc(C(=O)Nc2ccccc2C(F)(F)F)c1O`, the Inhibition with Plasmodium falciparum [1] was 96%; with Plasmodium falciparum [2] it was 99%; in the assay on HepG2, 74%.

Take `Cc1ccccc1C1CCN(C2CCC(NC(=O)c3ccc(-c4ccccc4)s3)CC2)CC1` (configuration not stated): the figures for the Inhibition with Plasmodium falciparum [1], in the assay with Plasmodium falciparum [2] and in the assay with HepG2 were 100%, 84% and 26%, respectively.

For the molecule `COCCNCc1cccc(-c2ccc3c(Nc4cc(O)c(Cl)cc4F)ccnc3c2)c1`, the Inhibition in the assay on Plasmodium falciparum [1] was 100%; in the assay with Plasmodium falciparum [2], 79%; in the assay on HepG2 it was 0%.

Take `Br.CC[C@H]1CN2CCc3cc(OC)c(OC)cc3[C@@H]2C[C@@H]1CC1=NCCc2c1[nH]c1ccc(OCc3ccccc3)cc21`: the Inhibition with Plasmodium falciparum [1] amounted to 100%; with Plasmodium falciparum [2], 89%; in the assay with HepG2, 57%.

On to `Cc1cc(N[C@@H](Cc2ccccc2)C(=O)NCc2cccs2)nc(Nc2ccccc2)n1.O=C(O)C(F)(F)F`, for which the Inhibition with Plasmodium falciparum [1] is 96%; in the assay on Plasmodium falciparum [2], 36%; with HepG2, 3%.

Take `COc1cc(-c2nc3ccc(N4CCN(C)CC4)cc3[nH]2)cc(OC)c1OC`: the Inhibition with Plasmodium falciparum [1] amounted to 87%; in the assay with Plasmodium falciparum [2], 15%; in the assay with HepG2, 6%.

Source of the values: ChEMBL document CHEMBL1157539, “Thousands of chemical starting points for antimalarial lead identification” (Nature, 2010).
